Only some compounds are listed: those with a hit (about 19% of all), similar ones and a draw of the others.
TDP1 cell noCPT: qHTS for Inhibitors of human tyrosyl-DNA phosphodiesterase 1 (TDP1): qHTS in cells in absence of CPT; DT40 Tdp1-/- hTDP1 cells, no CPT, ATP luminescence, 48 h; Potency, µM (series often up to 46.2 µM), for inactives: at the top dose activity change, negative = growth inhibition, usual class: inhibitors; hit rate 15% among 420,000; AID 686978, 2013; further: potency means the concentration at half of the fitted maximal effect; nearly all actives have a fitted effect of over 55% in size
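Growth of hTDP1-complemented DT40 Tdp1-knockout cells is measured by ATP luminescence after at least 48 hr compound exposure at 37 °C, with DMSO substituting for the 20 nM CPT used in the parallel screen.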
DT40 TDP1 CPT: growth inhibition of DT40 Tdp1-/-;hTDP1 cells with camptothecin (screen for TDP1 inhibitors) | chicken DT40 Tdp1-/-;hTDP1 cells + 20 nM CPT, ATP luminescence, 48 h | Potency, µM (doses to about 46.2 µM), for inactives: at the top dose activity change, negative = growth inhibition, usual class: inhibitors | hit rate 12% among 420,000 | AID 686979; further: potency means the concentration at half of the fitted maximal effect; nearly all actives have a fitted effect of over 55% in size
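Chicken DT40 Tdp1-/- cells complemented with human TDP1, 400 cells/well, exposed to compounds plus 20 nM camptothecin for at least 48 h at 37 C; viability read as ATP content by CellTiter-Glo luminescence.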
IL1B secr inh: inhibitors of inflammasome signaling (IL-1 beta secretion); THP-1 LPS/ATP IL-1B secretion, AlphaLISA, 16 h; stronger effect = lower value; activity change, % at 57.5 µM; hit rate 4.7% among 360,000; AID 743279; in the data active means activity change below about -50%; inconclusive means mostly about -30% to -49%
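Secreted IL-1B measured by AlphaLISA bead assay after 16 h compound exposure of THP-1 cells; compounds (final up to 57.5 uM) added 1 h before LPS (250 ng/mL) and ATP (1.25 mM) stimulation; lower signal means less secretion.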
HT1080-NT tox: kills 2HG-producing HT-1080-NT fibrosarcoma cells; HT-1080-NT fibrosarcoma viability, CellTiter-Glo ATP luminescence, 48 h; hit rate 1.6% among 360,000; Potency, µM (titrated, usually from 46.1 µM), for the others: top-dose activity, negative = less viability, hits mostly cytotoxic;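 further: NT is the 2HG producing partner of a matched IDH1 knockdown line; potency means the concentration at half of the fitted maximal effect; 0% = DMSO-treated cells and -100% = media-only wells without cells; nearly all actives have a fitted effect of over 55% in size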
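Viability by CellTiter-Glo luminescence after 48 h compound exposure at 37C of HT-1080-NT cells (750/well, RPMI, 5% FBS). % activity scaled between DMSO wells and medium-only wells, then curve-fitted and categorized by curve class.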
HT1080 IDH1KD tx: kills HT-1080 cells with IDH1 knockdown. hit rate 2% among 360,000. HT-1080 IDH1 knockdown viability, ATP luminescence, 48 h. AID 686971. Potency, µM (series often up to 46.1 µM), for the others: at the highest dose activity, negative = toxicity, usual class: cytotoxic;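 further: potency means the concentration at half of the fitted maximal effect; 0% = DMSO wells and -100% = cell-free medium wells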
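% activity derives from luminescence (CellTiter-Glo), normalised to DMSO and no-cell wells. HT-1080-IDH1KD cells, 750/well, had 48 h compound exposure at 37 °C.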
The depositor's hits bear a star; ? = inconclusive; / = no result given; [ ] = another dose, or the depositor's remark. Unless noted, the call rests on the fitted dose curve; in most records, active means well fitted curve in the direction sought with a large enough effect; inconclusive means small, poorly fitted or top-dose-only effect, or another doubt; inactive means no such curve, though single readings can be large; an effect the other way counts as inactive or inconclusive. Unless noted, on the % scale 0 is the no-effect control and ±100 the full control effect.

SMILES | TDP1 cell noCPT | DT40 TDP1 CPT | IL1B secr inh | HT1080-NT tox | HT1080 IDH1KD tx
CC(=O)c1ccc(C(C)(C)c2ccc(C(C)=O)s2)s1 | 23µM* | ? | -9 | -11% | -12%
Clc1cccc(N2CCN(CCCN3CCN(c4ccccc4)CC3)CC2)c1 | ? | 26µM* | -53* | -26% | ?
CNC(=S)Nc1cc(C)ccc1OC(F)F | -30% | -14% | 9 | 4% | 24%
c1ccc(-c2nc3ccccc3o2)nc1 | -21% | -2% | -3 | 6% | 8%
CCn1c(SCC(=O)N2CC(C)OC(C)C2)nc2c([nH]c3ccccc32)c1=O (stereo not given) | ? | -29% | -2 | -2% | -2%
CCCOc1nc(C)cc(COC)c1C(N)=O | 2% | 0% | 13 | 16% | 11%
CC(=O)OCC1OC(n2cc(F)c(=O)[nH]c2=O)C(OC(C)=O)C1OC(C)=O (stereo not given) | 5.2µM* | 8.2µM* | 93 | 3% | ?
Cc1ccc2c(c1)C1CN(C)CCC1N2C(=S)NC(=O)c1ccc(Br)cc1 (stereo not given) | ? | 9.2µM* | 0 | 1% | -26%
CN[C@H](C)C(=O)NC[C@H]1O[C@@H](n2cnc3c(N)ncnc32)[C@H](O)[C@@H]1O | -15% | 0% | 24 | -3% | -2%
COc1ccc(NC(=O)Cc2csc(NC(=O)Nc3ccccc3OC)n2)c(OC)c1 | 13µM* | ? | -5 | 6% | 3%
O=C(O)c1nc(N2CCCC2)ncc1Cl | -6% | -2% | 14 | 19% | -2%
O=C1[C@@H]2[C@@H]3C[C@@H]([C@H]4ON=C(c5ccc(Cl)cc5)[C@@H]34)[C@@H]2C(=O)N1C1CCCCC1 | 9.2µM* | 16µM* | -20 | -2% | -8%
NC(=O)c1cc(S(=O)(=O)NC2CCCCC2)co1 | -25% | -21% | 12 | 5% | 8%
CCc1c(C)[nH]c2ccccc2c1=O | 21µM* | ? | 0 | 16% | 10%
COc1cc(C(O)c2nc(-c3cccc(C#N)c3)cs2)ccc1F (stereo not given) | ? | ? | -12 | -25% | 5%
Cc1ccccc1Nc1c(-c2ccco2)nc2c(C)cccn12 | 21µM* | 23µM* | / | / | /
COc1ccccc1CCC(=O)OCc1csc(CC(=O)Nc2ccccc2C)n1 | 22% | 14% | 15 | 12% | 18%
O=S1(=O)N[C@@H](CC2=CCCCC2)C2CCCCC2O1 (stereo not given in full) | -46% | -6% | 24 | -4% | -6%
O=C(Nc1c(-c2ccc3c(c2)OCO3)[nH][nH]c1=O)c1ccccc1 | ? | ? | 4 | 27% | 12%
COc1ccc(CC(=O)Nc2ccc(S(=O)(=O)Nc3cc(C)nc(C)n3)cc2)cc1OC | -17% | 2% | 9 | -1% | 1%
Cc1ccc(S(=O)(=O)N(CCCO)CC(O)CON=C2c3ccccc3-c3ccccc32)cc1 (stereo not given) | 16µM* | ? | ? | -11% | -22%
Cc1ccn2c(C(=O)CSc3ccc(Cl)cc3)c(C)nc2c1 | 21µM* | 23µM* | 14 | -2% | -3%
O=C(c1nnsc1S(=O)c1ccc(Cl)cc1)N1CCOCC1 (stereo not given) | 0.82µM* | 0.46µM* | -104* | 13µM* | ?
CNC(=O)N(O)C1N(/N=C/c2cc(Br)ccc2O)C(=S)SC1(C)C (stereo not given) | ? | ? | 5 | -12% | -13%
O=C(c1ccc2c(Cl)c3c(nc2c1)CCCC3)N1CCN(c2cccc(C(F)(F)F)c2)CC1 | -12% | -9% | / | / | /
SMILES | TDP1 cell noCPT | DT40 TDP1 CPT | IL1B secr inh | HT1080-NT tox | HT1080 IDH1KD tx
COCc1cccc(-c2csc(C(O)c3ccccc3)n2)c1 (stereo not given) | ? | ? | 8 | ? | ?
Cc1ncc(CO)c2c1Oc1nc(-c3ccc(F)cc3)nc(SCC(=O)N3CCCCC3)c1C2 | 9.2µM* | 16µM* | / | / | /
O=C(NCCO)c1cn(C2CCCN(Cc3cccc(C(F)(F)F)c3)C2)nn1 (stereo not given) | -18% | -7%[9.04 µM] | / | / | /
Cc1ccc(OCC(=O)N(Cc2ccccc2)c2ccccn2)cc1 | 1% | -15% | -13 | 11% | -1%
COc1ccc(-n2nnnc2C2CCN(S(=O)(=O)c3ccc(C(C)(C)C)cc3)CC2)cc1 | -25% | -6% | / | / | /
C#CCOCCOCCOCCNc1nc(N2CCN(C(=O)CCCCCCCCCCNC(=O)Cn3cc(CCCCCN)nn3)CC2)nc(N2CCN(C(=O)CCCCCCCCCCNC(=O)[C@H](CO)n3cc(CCCCCN)nn3)CC2)n1 | ? | ? | -71* | -17% | ?
COc1ccc(C(=Cc2ccccc2[N+](=O)[O-])C(=O)O)cc1 | -8% | -9% | -7 | -4% | -3%
CCOC(=O)N1CCN(Cc2ccc3ccccc3c2)CC1 | ? | -13% | 7 | 0% | 2%
C[C@H](CO)N1C[C@H](C)[C@@H](CN(C)CC2CCCCC2)Oc2c(NC(=O)Cc3ccccc3)cccc2C1=O | 16µM* | 15µM* | -70* | -12% | -19%
C[C@H]1CN([C@@H](C)CO)C(=O)c2cc(Br)cnc2O[C@H]1CN(C)Cc1ccc(Oc2ccccc2)cc1 | 16µM* | 18µM* | ? | ? | ?
Cc1nc2c(OCc3ccccc3)cccn2c1CC#N | -56% | ? | / | / | /
COc1cccc(CNC(=O)c2cc3n(n2)CCCN(Cc2ccc(C)cc2)C3=O)c1OC | 16µM* | 23µM* | / | / | /
CC(C)(C)NC(=O)C(c1ccncc1)N(Cc1ccco1)C(=O)c1ccc(-c2ccccc2)[nH]1 (stereo not given) | ? | ? | 39 | 18µM* | 18µM*
CC(Oc1ccc(C#N)cc1)C(=O)NC1CCCC1 (stereo not given) | -12% | 8% | 7 | 2% | 5%
CC(=O)Nc1ccc2c(c1)Cc1cc(N3C(=O)C=CC3=O)ccc1-2 | 1.3µM* | 1µM* | -12 | -12% | ?

Assay outcomes (PubChem)
